KB-V1 cytotox: KB-V1 MDR subline cytotoxicity. KB-V1 MDR cells viability, CellTiter-Glo, 72 h. Potency, µM (doses to about 46.1 µM), actives largely listed as cytotoxic. actives 3.4% (n = 400,000); also: % is scaled to controls: 0 for no effect and ±100 for the full control effect; nearly all actives have a fitted effect of over 60% in size
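Cytotoxicity via CellTiter-Glo luminescence after 72 h compound exposure at 37 degrees C. Cells: drug-selected KB-V1 line, DMEM phenol-red free plus 10% FBS. Compounds tested at multiple concentrations; normalized data fitted to concentration-effect curves.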
ELG1 repair inh: inhibitors of ELG1-dependent DNA repair in HEK293T cells | AID 504467 | actives 2.3% (n = 330,000) | Potency, µM (titrated, usually from 46.1 µM), inactives show at the highest dose activity change, negative = inhibition, usual class: inhibitors | HEK293T ELG1-luciferase reporter, luminescence, 16 h; DNA damage induced by 5-fluorouridine; also: % is scaled to controls: 0 for no effect and ±100 for the full control effect; nearly all actives have a fitted effect of over 55% in size
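Cells (2,000 per well) received 5-fluorouridine plus test compound or DMSO and were incubated 16 hr at 37 °C, 5% CO2. Luciferase activity was read by luminescence 30 min after ONE-Glo addition; signal suppression marked inhibition of damage-induced ELG1 function.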
KB-3-1 tox: KB-3-1 parental cell cytotoxicity. KB-3-1 viability, CellTiter-Glo ATP luminescence, 72 h. Potency, µM (highest dose often 46.1 µM), actives largely listed as cytotoxic. actives 1.4% (n = 400,000); also: % is scaled to controls: 0 for no effect and ±100 for the full control effect; nearly all actives have a fitted effect of over 60% in size
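Viability of parental KB-3-1 cells, measured by CellTiter-Glo luminescence, followed a 72 h incubation at 37 °C with pinned compounds in phenol-red-free DMEM containing 10% FBS.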
MCF10A rereplic: inducers of DNA re-replication in MCF 10A breast cells. MCF 10A DNA re-replication, Hoechst nuclear intensity, 48 h. Potency, µM (doses to about 46.1 µM), for inactives: at the top dose activity, positive = re-replication, most hits filed as activators. actives 2.9% (n = 350,000). AID 624296; also: % of control where 0% means no effect; nearly all actives have a fitted effect of over 50% in size
SW480 rereplic: inducers of DNA re-replication in SW480 colon cancer cells; SW480 DNA re-replication, Hoechst DNA content imaging, 48 h; Potency, µM (top dose mostly 46.1 µM), for the others: at the top dose re-replication activation, actives largely listed as activators; actives 1.8% (n = 340,000); AID 624297; also: % of control where 0% means no effect; nearly all actives have a fitted effect of over 55% in size
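Per well, 250 cells were exposed to pinned compound for 48 hr. Nuclear DNA was visualised with Hoechst (40 min, 37 C) and total object intensity recorded by fluorescence scanning.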
* = called active by the depositor; i = inactive; ? = inconclusive; . = no result shown; [ ] = dose if it differs, or a comment. Rows were chosen to be rich in hits. Some 8.1% of all compounds tested hit in one or more screens of this group. Calls follow the shape of the dose curve; as a rule, active = well fitted curve in the direction sought with a large enough effect; inconclusive = small, poorly fitted or top-dose-only effect, or another doubt; inactive = no such curve, though single readings can be large; an effect the other way counts as inactive or inconclusive. Potency is read from the fitted curve at half-maximal effect.

SMILES	KB-V1 cytotox	ELG1 repair inh	KB-3-1 tox	MCF10A rereplic	SW480 rereplic
COc1ccccc1-c1cn[nH]c1-c1ccc(OCc2ccc(F)cc2)cc1O	i	?	i	?	13%
O=C(c1ccccc1)C(O)C(c1ccccc1)N1CCOCC1 (configuration not stated)	i	-1%	i	3%	2%
O=C(N/N=C/c1cc([N+](=O)[O-])ccc1O)c1c[nH]c2ccccc12	?	8.2µM*	?	12%	8%
Fc1ccc(-[n+]2nc(Nc3ccccc3)sc2-c2c(Cl)cccc2Cl)cc1	i	?	?	?	-44%[9.22 µM]
Cc1ccc(NC(=O)c2cnn3c2NC(=C2CC2)C=C3C(F)F)cc1	i	.	?	.	.
O=C(Nc1ccc(F)cc1)c1nn(-c2ccccc2)c(=O)cc1Cl	?	?	4.6µM*	?	?
Cc1c(C(=O)Nc2ccc3c(c2)OCCO3)sc2ncnc(N3CCCCC3C)c12 (configuration not stated)	?	?	18µM*	?	-20%
COc1ccc2nc(C)cc(SCC(=O)N/N=C/c3cccc4ccccc34)c2c1	5.8µM*	?	?	3.7µM*	4.6µM*
O=c1[nH]c(=O)n(C2OC(CO)C(O)C2O)cc1F (configuration not stated)	21µM*	.	21µM*	?	1µM*
Cc1cccc(C(=O)Nc2cccc(C(=O)N/N=C/c3ccc4c(c3)OCO4)c2)c1	i	26%	13µM*	13µM*	23µM*
CO/N=C/c1ccc(OC)c(Oc2nc(OC)cc(OC)n2)c1	i	?	18µM*	16µM*	18µM*
Oc1ccc(COCc2ccccc2)c2cccnc12	?	?	?	?	3.3µM*
CC1c2[nH]c3ccccc3c2CCN1C(=O)Nc1ccccc1 (configuration not stated)	8.2µM*	?	?	10%	?
O=C(NNC(=O)c1cc(-c2cccnc2)nc2ccccc12)Nc1ccc(Cl)cc1	i	?	?	?	-5%
COc1ccc(-c2nnn(CC(=O)N(CC(=O)NC3CCCC3)Cc3cccs3)n2)cc1OC	12µM*	?	i	-1%	-2%
COc1cccc(-c2cnc3c(NC=O)cc(-c4ccc(OC)cc4OC)cn23)c1	?	.	0.21µM*	.	.
CCC(=O)Nc1nonc1-c1nc2ccccc2n1CCC(C)C	i	23µM*	i	?	-3%[9.22 µM]
C=Cc1ccc(CN2C(=O)N(c3ccc(CC)cc3)S(=O)(=O)c3ccccc32)cc1	i	.	?	.	.
O=S(=O)(NCC1OCCc2ccccc21)c1ccc(S(=O)(=O)N2CCOCC2)cc1 (configuration not stated)	21µM*	-10%	i	-7%	1%
C=CCn1c(-c2ccc(OC)cc2)nc2nc3ccccc3nc21	i	0%	i	-188%[0.0737 µM]	1%
Cc1nn(C)c2c1c(-c1ccccc1)cc(=O)n2Cc1ccc(Cl)cc1	i	.	i	.	.
COc1ccc(-c2nc(CSCC(=O)NCCc3ccc(OC)c(OC)c3)c(C)o2)cc1	i	.	i	.	.
Cc1ccc(NC(=S)NNC(=O)c2nn(C)cc2Cl)cc1	i	30%	i	1%	-12%
COc1cccc(-c2csc3ncnc(Sc4nnnn4C)c23)c1	?	?	?	?	0.33µM*
Cc1ccccc1Cn1c(C)c(C(=O)NCc2ccc(Cl)c(Cl)c2)sc1=O	?	.	i	.	.
SMILES	KB-V1 cytotox	ELG1 repair inh	KB-3-1 tox	MCF10A rereplic	SW480 rereplic
Cc1ccc(S(=O)(=O)N2[C@@H](c3cccc(Cl)c3)C(C(=O)OC(C)(C)C)=CC[C@H]2c2ccc(C(C)C)cc2)cc1	i	.	i	.	.
N=c1nc(N)nc2n1NC(c1ccc(F)cc1)=CS2	1.3µM*	?	i	?	-1%
COc1cccc(C(=O)Nc2ccc3c(cc2=O)[C@@H](NC(C)=O)CCc2cc(OC)c(OC)c(OC)c2-3)c1	i	?	2.9µM*	5.8µM*	7.3µM*
Cc1nc(Cl)c(C(=O)NC(=O)Nc2cccc(C(F)(F)F)c2)c(C)c1[N+](=O)[O-]	?	?	10µM*	18%	?
COc1ccc(NC(=O)Cn2c(=O)cc(C)c3c(C)nn(C)c32)cc1	i	.	i	.	.
CCCNC(=O)CN1CCC(c2nc3ccccc3[nH]2)CC1	?	16%	i	?	23%
CC(NC(=O)COc1ccccc1-c1ccccc1)c1ccccc1 (configuration not stated)	i	-3%	i	4.6µM*	10%
Cc1ccc(/C=C/C(=O)OC(C)C(=O)NC2CCCCC2C)o1 (configuration not stated)	?	1%	i	0%	-3%
CCCn1c(O)c(/C=C2\C=NN=C2c2ccccc2)sc1=S	?	?	i	9.2µM*	9%
C=CCNc1oc(/C=C/c2ccccc2)nc1C#N	18µM*	?	i	8.2µM*	21µM*
CC(NC(=O)COC(=O)c1cc(S(=O)(=O)N2CCOCC2)ccc1F)c1ccccc1 (configuration not stated)	i	-9%	i	2%	-2%
CCN(CC)c1ccc2c(c1)OC(N)=C(C#N)C2c1cccnc1 (configuration not stated)	0.29µM*	-16%	0.041µM*	?	0.18µM*
CC(=O)Nc1ccc2nc(-c3cc(C)ccc3C)[nH]c2c1	16µM*	.	?	.	.
COc1ccc(CCn2c(SCC(=O)Nc3cc(C)on3)nc3ccsc3c2=O)cc1OC	i	10µM*	i	?	?
Cc1cc(NC(=O)n2ncc3c(C)cccc32)ccc1Br	i	.	i	.	.
COc1ccc(/C=C/C(=O)OCC(=O)NC2CCCC2)cc1	i	-5%	i	2%	-11%
CC(C)Cn1c(SCC(=O)N2CCN(C(=O)c3ccco3)CC2)nc2ccccc2c1=O	i	-24%	i	0.65µM*	8%
CCOc1ccc2cc(C#N)c(SCC(=O)N3CCC(C)CC3)nc2c1	2.6µM*	?	i	?	0%
CCOC(=O)c1sc(NC(=O)c2cccc(S(=O)(=O)N3CCN(C)CC3)c2)cc1C	i	-5%	i	-2%	-1%
O=c1[nH]c(=S)ccn1C1OC(CO)C(O)C1O (configuration not stated)	?	.	9.2µM*	?	-2%
Cc1ccc(C)c(Cn2c3ccccc3c3cnn(CC(=O)NCc4ccccc4)c(=O)c32)c1	i	.	i	.	.
CN(C)CCN(Cc1cc2cc3c(cc2[nH]c1=O)OCO3)C(=S)NCc1ccco1	i	1%	i	-5%	-38%

From PubChem
